# Source: PubChem BioAssay (EPA / NIEHS)
# Results filed as inconclusive are left out. Some compounds were tested as several samples or in several runs, with calls that do not always agree. The source made the active and inactive calls. Rule for the calls: active = hit-call score of the fitted dose curve at least 0.9, where 1 is the maximum; inconclusive = response in the unintended direction; inactive = score below 0.9.
# Test: Tanguay_ZF_120hpf_YSE_legacy: (Legacy) Oregon State University Tanguay Lab 120 Hour Post-fertilization zebrafish Assay for Yolk Sac Edema (AID 2283634);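 for AC50: actives raise the incidence of yolk sac edema above the DMSO baseline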
# Description: Tanguay_ZF_120hpf_legacy is a whole embryo, multiplexed endpoint assay using zebrafish larvae exposed for 120 hours post fertilization on a 96-well plate.Tanguay_ZF_120hpf_YSE_legacy is one of one assay component(s) measured or calculated from the Tanguay_ZF_120hpf_legacy assay. It is designed to make measurements of zebrafish development as detected with brightfield microscopy of developing zebrafish embryos.Data from the assay component Tanguay_ZF_120hpf_YSE_legacy was analyzed into 1 assay endpoints. This assay endpoint, Tanguay_ZF_120hpf_YSE_legacy, was analyzed in the positive analysis fitting direction relative to DMSO as the negative control and baseline of activity. Using a type of morphology reporter, gain-of-signal activity can be used to understand changes in developmentals as they relate to the whole embryo. To generalize the intended target to other relatable targets, this assay endpoint is annotated to the zebrafish development intended target family, where the subfamily is extra-embryonic membrane development.
# Zebrafish husbandry: Tropical 5D wild-type adult zebrafish were housed in at an approximate density of 1000 per 100 gallon tank at the Sinnhuber Aquatic Research Laboratory, Oregon State University, Corvallis, OR. Each tank was kept at standard laboratory conditions of 28C on a 14-h light/10-h dark photoperiod in fish water consisting of reverse osmosis water supplemented with a commercially available salt (Instant Ocean). Spawning funnels were placed into the tanks the night prior, and embryos were collected and staged. To increase bioavailability, the chorion was enzymatically removed using pronase (63.6mg/ml, >/= 3.5U/mg, Sigma-Aldrich: P5147) at 4 hours post fertilization (hpf) using a custom automated dechorionator.Chemical exposures: Six hpf dechorionated embryos were placed 1 embryo per well in a 96-well plate prefilled with 90 ul of EM using automated embryo placement systems (AEPS). Ten microliters of each row of dilution plate 2 was added to 2 exposure plates. The final DMSO concentration used was 0.64% (vol/vol). Thirty-two embryos were also exposed to 5uM trimethyltin chloride (positive control). Plates were sealed to prevent evaporation and foil covered to reduce light exposure and kept in a 28C incubator. Embryos were statically exposed until 120 hpf. At 24 hpf, embryos were assessed for photomotor response using a custom photomotor response analysis tool (PRAT) and for developmental toxicity endpoints (MO24: mortality at 24 hpf, DP: developmental progression, SM: spontaneous movement, and NC: notochord distortion). At 120 hpf, locomotor activity was measured using Viewpoint Zebralab and assessed for 18 endpoints. Zebrafish acquisition and analysis program (ZAAP), a custom program designed to inventory, acquire, and manage zebrafish data, was used to collect developmental endpoints as either present or absent (i.e., binary responses were recorded). If mortality occurred for an embryo (at either 24 or 120 hpf), the non-mortality endpoints were not measured.
SMILES,outcome,AC50
O=c1[nH]c(=O)[nH]c(=O)[nH]1,inactive,
O=C1C2(Cl)C3(Cl)C4(Cl)C(Cl)(Cl)C5(Cl)C3(Cl)C1(Cl)C5(Cl)C24Cl (centres undefined),,72.1 µM (active)
CCC(C)(C)c1ccc(O)c(C(C)(C)CC)c1,inactive,
CC(C)(OO)c1ccccc1,inactive,
COc1cc(-c2ccc(N)c(OC)c2)ccc1N,inactive,32.8 µM (active)
O=C(O)C(F)(F)C(F)(F)C(F)(F)C(F)(F)C(F)(F)C(F)(F)F,inactive,
C[C@@H]1C[C@@H]([C@H](O)CC2CC(=O)NC(=O)C2)C(=O)[C@@H](C)C1,inactive,
CCOP(=S)(OCC)SCSP(=S)(OCC)OCC,inactive,
CN(C)N=O,inactive,
CC(C)(C)CC(C)(C)c1ccc(O)cc1,inactive,
ClC1(Cl)C2(Cl)C3(Cl)C4(Cl)C(Cl)(Cl)C5(Cl)C3(Cl)C1(Cl)C5(Cl)C24Cl (centres undefined),inactive,
NC(=O)O,inactive,
C[C@]12CCC(=O)C[C@@H]1CC[C@@H]1[C@@H]2CC[C@]2(C)[C@@H](O)CC[C@@H]12,inactive,
Cc1ccccc1N,inactive,
CC(=O)[O][Hg][c]1ccccc1,inactive,
C=C(C)C(=O)[O][Sn]([CH2]CCC)([CH2]CCC)[CH2]CCC,inactive,
CC12CC1(C)C(=O)N(c1cc(Cl)cc(Cl)c1)C2=O (centres undefined),inactive,
O=C(O)C(F)(F)C(F)(F)C(F)(F)C(F)(F)C(F)(F)C(F)(F)C(F)(F)C(F)(F)C(F)(F)C(F)(F)F,inactive,
CCOP(=S)(OCC)Oc1nc(Cl)c(Cl)cc1Cl,inactive,
CCCCCCCCc1ccc(O)cc1,inactive,
O=C(Nc1ccc2[nH]ccc2c1)c1cc2cc(F)ccc2n1Cc1cccc(F)c1,inactive,
CCN1CCC2(CC1)COc1cc3c(cc12)N(C(=O)c1ccc(-c2ccc(-c4nnc(C)o4)cc2C)cc1)CC3,inactive,
Oc1cccc2cccnc12,inactive,
C=CC(=O)OCCCCCC(C)C,inactive,
O=C(O)C(Cl)(Cl)Cl,inactive,
CC(C)(c1ccccc1)c1ccc(O)c(C(C)(C)c2ccccc2)c1,inactive,
O=[N+]([O-])c1ccc(O)c([N+](=O)[O-])c1,inactive,
CC(C)(C)c1cc(O)ccc1O,inactive,
